# In the library only some 6.5% were active in any assay of this set; here they are far more common.
# Vaccinia Venus – qHTS for Stage-Specific Inhibitors of Vaccinia Orthopoxvirus: Venus Reporter Primary qHTS; Potency, µM (highest dose often 36.5 µM), inactives show at the top dose activity change, negative = inhibition, actives largely listed as inhibitors; actives 0.46% (n = 330,000); AID 720580, 2013; Vaccinia virus Venus reporter expression, fluorescence; calls by dose curve; tested in A549 cells; note: potency is the fitted concentration of half-maximal effect; nearly all actives have a fitted effect of over 30% in size
# LASV entry inh – qHTS for Inhibitors of binding or entry into cells for Lassa Virus; AID 540256, 2011; actives 1.2% (n = 300,000); Lassa virus pseudotype entry inhibition, cell reporter; Potency, µM (top dose mostly 37.9 µM), for the others: at the highest dose activity change, negative = inhibition, usual class: inhibitors; calls by dose curve; tested in HEK293 cells; note: potency is the fitted concentration of half-maximal effect; nearly all actives have a fitted effect of over 50% in size
# FMDV inh – High Throughput Screening for Foot and Mouth Disease Virus Antivirals | FMDV antiviral cell-based qHTS | Potency, µM (top dose mostly 57.9 µM), for the others: at the top dose activity change, negative = inhibition, usual class: inhibitors | actives 1.2% (n = 410,000) | AID 1159524, 2015; calls by dose curve; tested in HEK293T cells; note: read-out not given here; potency is the fitted concentration of half-maximal effect; nearly all actives have a fitted effect of over 45% in size
# Vaccinia mCherry – qHTS for Stage-Specific Inhibitors of Vaccinia Orthopoxvirus: mCherry Reporter Primary qHTS; AID 720579, 2013; Vaccinia virus mCherry reporter infection, fluorescence; Potency, µM (highest dose often 36.5 µM), for inactives: top-dose activity change, negative = inhibition, hits mostly inhibitors; actives 0.63% (n = 310,000); calls by dose curve; tested in A549 cells; note: potency is the fitted concentration of half-maximal effect; nearly all actives have a fitted effect of over 35% in size
# HCMV antiviral – qHTS Assay for inhibitors of the human cytomegalovirus (HCMV); activity change, negative = inhibition, % at 57.5 µM; AID 1259415, 2018; actives 4.5% (n = 410,000); HFF cells, HCMV-luciferase reporter, 72 h; stronger effect = lower value; in the data active = activity change below about -60%; inconclusive = no clear call, values can overlap the other calls; inactive = above about -39%
#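 Inhibition of viral replication was scored as loss of reporter luminescence in HFFs infected with HCMV-luciferase (MOI 1 PFU/cell) for 72 h; compounds tested at 2 doses, normalized to buffer and Salinomycin controls.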
# MARV entry inh – qHTS for inhibitors of binding or entry into cells for Marburg Virus; Marburg virus pseudotyped entry inhibition, cell reporter; Potency, µM (doses to about 37.8 µM), for the others: at the highest dose activity change, negative = inhibition, actives largely listed as inhibitors; actives 1.8% (n = 300,000); AID 540276, 2011; calls by dose curve; tested in HEK293 cells; note: potency is the fitted concentration of half-maximal effect
# * = called active by the depositor; i = inactive; ? = inconclusive; . = no result shown; [ ] = dose if it differs, or a comment. % is set by controls: 0 for no effect and ±100 for the full control effect.
SMILES,Vaccinia Venus,LASV entry inh,FMDV inh,Vaccinia mCherry,HCMV antiviral,MARV entry inh
O=C(O)c1ccc(N/N=C/c2ccc(OC(=O)c3ccccc3Cl)cc2)cc1,-11%,0.71µM*,13µM*,-11%,-68*,?
CCN1CCN(CC(=O)c2ccc(C)cc2)CC1,.,.,-11%,.,-67*,.
CCn1c(SCC(=O)N/N=C/c2c[nH]c3ccccc23)nnc1-c1ccc(C(C)(C)C)cc1,-25%,4.5µM*,?,?,-75*,?
COc1ccc(CN(C(=O)CSc2nnc(-c3ccccc3C)o2)c2ccc(F)cc2)cc1,-10%,-17%,?,.,-75*,?
Cn1nnnc1Sc1ncnc2scc(-c3ccccc3Cl)c12,.,.,-10%,.,-73*,.
Cc1cccc(NC(=O)[C@H](Cc2c[nH]c3ccccc23)NC(=O)[C@@H]2Cc3ccccc3CN2)c1,33%,.,-4%,11µM*,.,.
Cc1ccccc1NC(=O)COc1ccccc1C(=O)Nc1ccccc1,-20%,.,.,-3%,.,.
O=C(NN/C(=N/S(=O)(=O)c1ccc(Cl)cc1)c1ccccc1)c1ccc(O)cc1,-7%,?,95%,-15%,60,20µM*
CC1CCCCN1CCCNC(=O)c1cc(Sc2ccc(Cl)cc2)nc2ccccc12 (stereo unspecified),-28%,26%[46.1 µM],-17%,-28%,-21,.
CC1CC(C)C(=O)C(C(CC2CC(=O)NC(=O)C2)OC(=O)CC(=O)c2ccccc2)C1 (stereo unspecified),1.8µM*,?,-24%,4µM*,-98*,?
O=C1NC(=O)N(Cc2ccc(F)cc2)C(=O)/C1=C\c1ccoc1,9%[7.34 µM],-14%,-28%,i[7.34 µM],?,10%[46.1 µM]
COC(=O)[C@@H]1CCCN1Cc1ccc2c(c1)CN(Cc1cccc(Cl)c1)CCO2,-3%,.,-4%,-10%,.,.
COc1cccc(CNC(=O)c2cc3n(n2)CCCN(Cc2ccc(C)cc2)C3=O)c1OC,-18%,-13%[46.1 µM],-29%,-16%,-10,.
Cc1nc(SCC(=O)NCCc2ccccc2)c2c(=O)n(C)c(=O)n(C)c2n1,-5%,-1%,-5%,i,6,13%
O=c1[nH]c2ccccc2n1C1CCN(C(c2nnnn2Cc2ccccc2)C2CC2)CC1 (stereo unspecified),-8%,.,-28%,-4%,?,.
Cc1c(C(=O)N/N=C/c2ccccc2)[nH]c2ccc(Cl)cc12,?,.,101%,-30%,-70*,.
NCCCN(Cc1ccccc1)c1ccc(Br)cn1,-6%,.,.,i,.,.
Cc1cc2nc(-c3ccccc3Br)n(C(C(=O)NC(C)(C)C)c3ccccc3)c2cc1C (stereo unspecified),.,.,.,.,-99*,.
CCOC(=O)C(C)Oc1cccc2c(=O)n(CC(=O)NCCc3ccccc3)ccc12 (stereo unspecified),-20%,.,-17%,-19%,0,.
CN(C)CCCNc1c2c(nc3ccccc13)CCC2,.,.,-9%,.,-95*,.
O=C(O)CSc1ncnc2scc(-c3ccccc3)c12,1%,22%,-15%,-3%,-14,-1%[46.1 µM]
CC(=O)NC(c1ccc2ccccc2c1)c1ccc2cccnc2c1O (stereo unspecified),?,?,-13%,?,-98*,?
Cc1ccc2cc(CN(CC3CCCO3)C(=S)NCc3ccco3)c(=O)[nH]c2c1C (stereo unspecified),-11%,5.8µM*,32%,-19%,-63*,0.63µM*
Cc1ccc(CN2CCN(C3CCN(C(=O)c4ccc(C)cc4)CC3)C(=O)C2=O)cc1,-4%,14%[46.1 µM],11%,-1%,11,.
Cc1ccc(C)c(-c2cc(C(=O)Nc3sc(C)c(C)c3C(N)=O)c3ccccc3n2)c1,.,?,22µM*,.,-33,?
SMILES,Vaccinia Venus,LASV entry inh,FMDV inh,Vaccinia mCherry,HCMV antiviral,MARV entry inh
Cc1nc(SCC(=O)NCc2ccccc2)c2c(=O)n(C)c(=O)n(C)c2n1,3%,.,32µM*,5%,-20,.
O=C(CCc1cccnc1)NCC1Cc2cccc(-c3ncccn3)c2O1 (stereo unspecified),18%,.,-10%,-2%,.,.
Cc1ccc2[nH]c3c(NCCN4CCOCC4)ncnc3c2c1,-26%,?,60%,-26%,-23,1%
Cn1nnnc1Sc1ncnc2scc(-c3cccc(Br)c3)c12,.,.,-96%,.,-18,.
Cc1cc(C)cc(NC(=O)[C@H](NC(=O)[C@@H]2Cc3ccccc3CN2)c2ccccc2)c1,-11%,30%[46.1 µM],-16%,-20%,.,1.4µM*
CCOc1ccc(C(=O)N/N=C/c2ccccc2[N+](=O)[O-])cc1,-18%,?,?,-14%,10,12µM*
COc1ccc(-n2c(C)nc3cc(C(=O)NC4CCCC4)ccc32)cc1,-16%,-12%[46.1 µM],4%,-11%,-19,.
O=C(NCc1ccccc1Cl)C1CCCN(c2nc3ccccc3n3cccc23)C1 (stereo unspecified),-12%,4%[46.1 µM],-14%,-11%,-30,.
COCOc1cc(O)c2c(=O)c(OCOC)c(-c3ccc(OCOC)c(OCOC)c3)oc2c1,-10%,.,-24%,-4%,-71*,.
NC(=O)COC(=O)CC(c1ccccc1)c1ccccc1,-3%,9%,-9%,i,-21,5%[46.1 µM]
Cc1cc(Cl)ccc1NC(=O)C1CCN(c2nnc(-n3c(C)ccc3C)s2)CC1,-5%,?,-18%,-9%,-11,-10%[46.1 µM]
O=C(CCl)Nc1nc(-c2ccco2)c(-c2ccco2)s1,-14%,?,-29%,-17%,-69*,?
CCCCN(Cc1ccccc1)S(=O)(=O)c1ccc2c(c1)CC(C)N2C(=O)CC (stereo unspecified),-14%,?,33%,-13%,-7,7%[46.1 µM]
Cc1ccc(SCC(=O)NCC2CCCO2)cc1 (stereo unspecified),.,.,16%,.,-93*,.
COc1cc(CN2CCc3ccccc3C2)cc([N+](=O)[O-])c1O,.,.,-4%,.,5,.
O=C(/C=C/c1ccc(Cl)cc1)NC(=S)Nc1ccc(NC(=O)c2ccco2)cc1,-29%,1.6µM*,-22%,-21%,-70*,?
CSCCC(c1nnnn1C1CCCCC1)N1CCC(n2c(=O)[nH]c3ccccc32)CC1 (stereo unspecified),-7%,.,?,-5%,-93*,.
CCCN(Cc1cccs1)C(=O)Nc1ccc(Br)c(C)c1,-9%,19%[46.1 µM],14%,-4%,51,-14%[46.1 µM]
Brc1c(-c2ccccc2)nc2n1Cc1ccccc1-2,-12%,?,-13%,i,-84*,?
O=C1NC2c3c(I)sc(I)c3C(=O)C2O1 (stereo unspecified),?,13µM*,40µM*,10µM*,-10,?
CC(=O)Nc1cccc2c1Cc1cc([N+](=O)[O-])ccc1-2,-11%,5%[46.1 µM],-5%,i,-98*,16%
CC1CCN(CCCNC(=O)c2cc3c(Cl)nc4ccccc4c3s2)CC1,.,.,-23%,.,-91*,.
